“And” between values parts separate entries of the source, which are not always exact repeats. Equal entries are not always repeated. Records with an inconclusive call do not appear. Where a structure was tested more than once in an assay, its records may differ in their call. The source made the active and inactive calls. Unless noted, calls come from the whole dose curve; as a rule, active = well fitted curve in the direction sought with a large enough effect; inconclusive = small, poorly fitted or top-dose-only effect, or another doubt; inactive = no such curve, though single readings can be large; an effect the other way counts as inactive or inconclusive.
What was measured:
[1] = qHTS for inhibitors of adenylyl cyclases using a fission yeast platform: a pilot screen against the NCATS LOPAC library (AID 1347410);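 note: plate controls were DMSO vehicle for no effect and DPI positive control for full effect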
In short: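 Growth medium went into the plates first, then compounds were pinned (final up to 57 µM), then CHP2027 yeast were added. Plates were incubated overnight (18 h) at 30C in the dark, and GFP was measured by laser scanning cytometry.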

[2] = Validation qHTS assay for inhibitors of Activation Induced Cytidine Deaminase (AID): UDG Counterscreen signal (AID 1347427); note: 0% is about no effect
In short: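 Counterscreen read of UDG activity (2 U/mL, 4/3x) in the FRET deamination format with AID (1 uM, 4/3x), DJC20/DJC23 substrates (250 nM, 4x), 4 h at room temperature. NaOH stop, fluorescence at 560 ex/665 em.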

[3] = molecular target: Single-stranded DNA cytosine deaminase (Homo sapiens) (UniProt Q9GZX7); test: Validation qHTS assay for inhibitors of Activation Induced Cytidine Deaminase (AID): AID signal (AID 1347429); note: % is set by controls: 0 for no effect and ±100 for the full control effect
Sequence of Single-stranded DNA cytosine deaminase (Homo sapiens) (Q9GZX7 whole entry, looked up): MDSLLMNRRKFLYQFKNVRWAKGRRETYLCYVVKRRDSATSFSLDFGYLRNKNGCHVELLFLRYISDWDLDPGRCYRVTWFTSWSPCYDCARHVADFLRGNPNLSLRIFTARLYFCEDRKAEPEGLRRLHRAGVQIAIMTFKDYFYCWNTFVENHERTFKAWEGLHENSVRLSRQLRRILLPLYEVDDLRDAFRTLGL
In short: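 Fluorescence at 540 nm excitation and 590 nm emission reports ssDNA cytosine deamination by AID, with UDG in the same well. Compound-treated reactions ran 4 hr at room temperature with DJC20/DJC23 substrate, followed by 30 min NaOH treatment.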

[4] = Primary qHTS for inhibitors of La Crosse Virus (LACV) - induced cell death in SH-SY5Y cells (AID 1508616); note: potency is the fitted concentration of half-maximal effect
In short: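 Protection against LACV-induced cell death is scored in SH-SY5Y cells exposed to compounds and virus (0.01 MOI) for 6 days. Data normalized to virus-infected DMSO wells and virus-free DMSO wells.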

[5] = molecular target: Calcium and integrin-binding protein 1 (Homo sapiens) (UniProt Q99828); test: Validation qHTS for Identification of Calcium Integrin Binding protein 1 (CIB1) Competitor (AID 1508618); note: % is set by controls: 0 for no effect and ±100 for the full control effect
Sequence of Calcium and integrin-binding protein 1 (Homo sapiens) (Q99828 whole entry, looked up): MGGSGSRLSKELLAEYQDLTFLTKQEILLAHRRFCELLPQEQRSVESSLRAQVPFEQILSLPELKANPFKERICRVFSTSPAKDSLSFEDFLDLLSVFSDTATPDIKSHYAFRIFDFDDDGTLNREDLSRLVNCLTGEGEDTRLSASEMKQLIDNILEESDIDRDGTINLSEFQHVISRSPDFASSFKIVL
In short: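 In this qHTS validation, the LOPAC set (up to 114 uM) was tested for blocking CIB1 binding to a fluorescein-tagged alphaIIb peptide, with FP detection at 480/540 nm.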

[6] = Primary qHTS for small molecule stabilizers of the endoplasmic reticulum resident proteome: Secreted ER Calcium Modulated Protein (SERCaMP) assay (AID 1508630); note: % is set by controls: 0 for no effect and ±100 for the full control effect
In short: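 GLuc-SERCaMP-expressing SH-SY5Y cells, pretreated 16 h with compound, are challenged with thapsigargin to empty ER calcium stores; after 4 h, coelenterazine is added directly to the medium and luminescence is imaged.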

Papain (Carica papaya) = Papain (Carica papaya) (UniProt P00784); test: Primary qHTS assay for inhibitors of the protease papain (AID 1645873);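 note: papain turnover of Z-FR-AMC read as the AMC fluorescence gain over 10 min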; note: potency is the fitted concentration of half-maximal effect
Sequence of Papain (Carica papaya) (P00784 whole entry, looked up): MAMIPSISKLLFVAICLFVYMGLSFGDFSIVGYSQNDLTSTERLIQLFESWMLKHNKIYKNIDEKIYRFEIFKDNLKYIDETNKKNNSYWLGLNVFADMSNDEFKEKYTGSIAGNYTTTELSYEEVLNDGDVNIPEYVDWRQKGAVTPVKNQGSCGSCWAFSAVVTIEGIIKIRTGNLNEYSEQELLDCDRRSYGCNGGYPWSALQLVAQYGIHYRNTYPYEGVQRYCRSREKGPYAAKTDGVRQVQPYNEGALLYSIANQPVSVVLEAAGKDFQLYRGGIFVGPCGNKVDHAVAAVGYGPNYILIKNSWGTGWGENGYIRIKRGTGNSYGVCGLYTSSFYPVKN

[7] = qHTS to identify inhibitors of the type 1 interferon - major histocompatibility complex class I in skeletal muscle: primary screen against the NCATS Mechanism Interrogation Plate v5.0 (MIPE) Libary (AID 1347411);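 note: plate controls were vehicle for no effect and reference inhibitor for full effect; nearly all actives have a fitted effect of over 65% in size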
In short: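 Luminescence from HiBiT-tagged endogenous HLA-B*08:01 served as the MHC class I read-out. CRISPR-engineered C25cl48 human myoblasts received 4.0 ng/ml IFN-beta plus compound for 24 hrs, with an 11-point, 1:3 series topping at 46 uM final.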

[8] = molecular target: Cytochrome P450 2D6 (Homo sapiens) (UniProt P10635); test: Cytochrome P450 family 2 subfamily D member 6 (CYP2D6) small molecule antagonists: luciferase biochemical (cell-free) qHTS assay (AID 1645840; active = well fitted curve in the direction sought with a large enough effect in the repeat runs; an effect the other way counts as inactive or inconclusive; note: nearly all actives have a fitted effect of over 55% in size; note: potency is the fitted concentration of half-maximal effect)
Sequence of Cytochrome P450 2D6 (Homo sapiens) (P10635 whole entry, looked up): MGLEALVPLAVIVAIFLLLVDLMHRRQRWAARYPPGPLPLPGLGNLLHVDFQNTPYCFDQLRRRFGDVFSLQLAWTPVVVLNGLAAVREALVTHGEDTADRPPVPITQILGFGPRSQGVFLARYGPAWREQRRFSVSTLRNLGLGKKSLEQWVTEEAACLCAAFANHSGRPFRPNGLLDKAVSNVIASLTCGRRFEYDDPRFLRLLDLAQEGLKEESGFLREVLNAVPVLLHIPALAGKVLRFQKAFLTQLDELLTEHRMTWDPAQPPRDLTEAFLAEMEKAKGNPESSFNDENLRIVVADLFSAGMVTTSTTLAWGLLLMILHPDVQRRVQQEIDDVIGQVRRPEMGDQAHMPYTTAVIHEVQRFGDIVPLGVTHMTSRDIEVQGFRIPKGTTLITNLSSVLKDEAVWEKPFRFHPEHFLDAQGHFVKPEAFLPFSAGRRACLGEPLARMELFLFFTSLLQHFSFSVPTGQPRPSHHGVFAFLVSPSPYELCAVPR
In short: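 P450-Glo luminescent screen: recombinant CYP2D6 enzyme–proluciferin substrate mix preincubated with compound 10 min at room temperature, then NADPH regeneration added for 1 h at room temperature. Detection reagent added for 20 min; luciferin light read as relative luminescence units.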

[9] = molecular target: Cytochrome P450 2C9 (Homo sapiens) (UniProt P11712); test: Cytochrome P450 family 2 subfamily C member 9 (CYP2C9) small molecule antagonists: luciferase biochemical (cell-free) qHTS assay (AID 1645842; active = well fitted curve in the direction sought with a large enough effect in the repeat runs; an effect the other way counts as inactive or inconclusive; note: nearly all actives have a fitted effect of over 55% in size; note: potency is the fitted concentration of half-maximal effect)
Sequence of Cytochrome P450 2C9 (Homo sapiens) (P11712 whole entry, looked up): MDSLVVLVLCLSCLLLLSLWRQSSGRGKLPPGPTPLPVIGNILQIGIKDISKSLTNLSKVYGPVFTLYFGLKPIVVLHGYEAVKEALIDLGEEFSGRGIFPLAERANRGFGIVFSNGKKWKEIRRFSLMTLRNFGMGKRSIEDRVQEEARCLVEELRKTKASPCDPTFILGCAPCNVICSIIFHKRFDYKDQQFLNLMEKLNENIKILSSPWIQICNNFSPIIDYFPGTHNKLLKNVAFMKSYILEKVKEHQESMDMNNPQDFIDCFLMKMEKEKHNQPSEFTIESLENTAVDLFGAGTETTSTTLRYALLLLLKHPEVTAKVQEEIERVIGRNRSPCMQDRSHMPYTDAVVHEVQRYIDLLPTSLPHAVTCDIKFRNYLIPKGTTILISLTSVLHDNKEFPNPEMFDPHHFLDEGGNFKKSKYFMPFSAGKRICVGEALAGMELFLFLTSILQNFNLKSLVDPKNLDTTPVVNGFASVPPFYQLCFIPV
In short: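 Luminescence, after 20 min with luciferin detection reagent, reflected CYP2C9 turnover during a 1 h NADPH-driven reaction at 37C. Enzyme-substrate mix contained 0.4% bovine serum albumin and was preincubated with compound 10 min at room temperature.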

[10] = Counterscreen qHTS for small molecule stabilizers of the endoplasmic reticulum resident proteome: GLuc-NoTag assay (AID 1508627);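 note: SH-SY5Y cells given compound then 100 nM thapsigargin to empty ER calcium; series mostly up to about 76 µM; 0% = thapsigargin alone and -100% = DMSO vehicle control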
In short: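 SH-SY5Y cells stably expressing constitutively secreted GLuc without SERCaMP tag, exposed to compound for 19 hr, then to 100 nM thapsigargin for 4 hr at 37C. Medium luciferase was read by coelenterazine luminescence without lysis.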

[11] = Confirmatory qHTS for small molecule stabilizers of the endoplasmic reticulum resident proteome: Secreted ER Calcium Modulated Protein (SERCaMP) assay (AID 1508628); note: nearly all actives have a fitted effect of over 40% in size; note: potency is the fitted concentration of half-maximal effect
In short: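 SH-SY5Y cells stably expressing GLuc-SERCaMP, treated 16 h with compound (primary 1.53, 7.67, 38.3 uM; confirmation 11 concentrations, up to 76.6 uM), then 100 nM thapsigargin for 4 h. Secreted Gaussia luciferase in medium read by coelenterazine luminescence.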

[12] = Cell Viability qHTS for small molecule stabilizers of the endoplasmic reticulum resident proteome (AID 1508629); settings: cell viability counter-screen, 100 nM thapsigargin for final 4 h;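 note: human SH-SY5Y neuroblastoma cells carrying the GLuc-SERCaMP reporter; compound exposure about 46 h in total before the viability read; % is set by controls: 0 for no effect and ±100 for the full control effect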
[13] = molecular target: Calcium and integrin-binding protein 1 (Homo sapiens) (UniProt Q99828); test: Primary qHTS for Identification of Calcium Integrin Binding Protein 1 (CIB1) Competitor (AID 1508620)
In short: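 Fluorescence polarization competition: GST-tagged CIB1 (1 uM final) preincubated with compound 15 min at room temperature, then FITC-labelled alphaIIb peptide (100 nM final) added. After 15 min at room temperature, polarization read at Ex 480/Em 540.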

[14] = molecular target: N-terminal Xaa-Pro-Lys N-methyltransferase 1 (Homo sapiens) (UniProt Q9BV86); test: Confirmatory qHTS for Inhibitors of N-terminal methyltransferase 1 (NTMT1): MTaseGlo Assay (AID 1645874); settings: NTMT1 enzyme, MTase-Glo SAH luminescence; note: potency is the fitted concentration of half-maximal effect; nearly all actives have a fitted effect of over 65% in size
Sequence of N-terminal Xaa-Pro-Lys N-methyltransferase 1 (Homo sapiens) (Q9BV86 whole entry, looked up): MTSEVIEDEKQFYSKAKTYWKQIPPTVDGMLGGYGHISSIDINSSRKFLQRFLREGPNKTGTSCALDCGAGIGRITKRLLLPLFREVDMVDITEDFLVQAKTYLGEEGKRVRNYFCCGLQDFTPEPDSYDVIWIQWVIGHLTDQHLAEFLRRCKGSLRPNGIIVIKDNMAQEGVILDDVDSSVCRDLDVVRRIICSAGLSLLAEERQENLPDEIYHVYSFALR
In short: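 Compounds are incubated with 125 nM NTMT1 and 100 uM SAM for 15 min before the SPKRIA peptide (1 uM) starts a 30 min room-temperature methylation. SAH is measured by coupled luciferase luminescence and curves fitted to a Hill equation.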

CC1(C)CCC=[N+]1[O-]
inactive: outcome [1] | Potency [2] | Potency [3] | Potency [4] | outcome [5] | Potency [6] | Potency (Papain (Carica papaya))

OC[C@H]1O[C@@H](n2cnc3c(NC4CCCC4)ncnc32)[C@H](O)[C@@H]1O
inactive: outcome [1] | Potency [2] | Potency [3] | Potency [4] | outcome [5] | Potency [6] | Potency (Papain (Carica papaya))

O=S(=O)(c1cccc2c(I)cccc12)N1CCCNCC1
inactive: outcome [1] | Potency [7] | Potency [2] | Potency [3] | outcome [5] | Potency (Papain (Carica papaya))

O=Nc1ccc2oc(=O)ccc2c1
inactive: outcome [1] | Potency [2] | Potency [3] | Potency [4] | outcome [5] | Potency [6] | Potency (Papain (Carica papaya))

CO/N=C(\C(=O)N[C@@H]1C(=O)N2C(C(=O)O)=C(COC(C)=O)CS[C@H]12)c1csc(N)n1
inactive: outcome [1] | Potency [2] | Potency [3] | Potency [4] | outcome [5] | Potency [6] | Potency [8] | Potency [9] | Potency (Papain (Carica papaya))

CN1[C@@H](CC(=O)c2ccccc2)CCC[C@H]1C[C@H](O)c1ccccc1
inactive: outcome [1] | Potency [2] | Potency [3] | Potency [4] | outcome [5] | Potency [10] | Potency (Papain (Carica papaya))

Oc1cc2c(cc1O)CN(C(=S)NCCc1ccc(Cl)cc1)CCC2
inactive: outcome [1] | Potency [2] | Potency [3] | outcome [5] | Potency (Papain (Carica papaya))
active: Potency [4] 2.24 µM | Potency [11] 15.8 µM

CCN1/C(=C/C(C)=O)Sc2ccc(OC)cc21
inactive: outcome [1] | Potency [7] | Potency [2] | Potency [3] | Potency [4] | outcome [5] | Potency (Papain (Carica papaya))

COC(=O)c1c(C)[nH]c(C)c1C(=O)c1ccccc1Cc1ccccc1
inactive: outcome [1] | Potency [2] | Potency [3] | Potency [4] | outcome [5] | Potency [6] | Potency (Papain (Carica papaya))

CC(=O)SCC[N+](C)(C)C
inactive: outcome [1] | Potency [2] | Potency [3] | Potency [4] | outcome [5] | Potency [6] | Potency (Papain (Carica papaya))

COc1cc(SC)ccc1C(=O)N1CCC(Cc2ccccc2)CC1
inactive: outcome [1] | Potency [7] | Potency [2] | Potency [4] | Potency [6] | Potency (Papain (Carica papaya))

CC1CN(S(=O)(=O)c2cccc3cnccc23)CCN1 (centres undefined)
inactive: outcome [1] | Potency [2] | Potency [3] | Potency [4] | outcome [5] | Potency [10] | max response [12] 32.3% | Potency (Papain (Carica papaya))

O=C(/C=C/c1ccc(O)c(O)c1)OCCc1ccccc1
inactive and 4.47 µM (active): Potency [11]
inactive: outcome [1] | Potency [2] | Potency [3] | outcome [5] | Potency [10] | Potency (Papain (Carica papaya))
active: Potency [4] 0.631 µM

COc1cccc(OC)c1OCCNCC1COc2ccccc2O1 (centres undefined)
inactive: outcome [1] | Potency [2] | Potency [3] | Potency [4] | outcome [5] | Potency [6] | Potency (Papain (Carica papaya))

OCC1O[C@H](O)C(Cl)C(O)C1O (some centres undefined)
inactive: outcome [1] | Potency [2] | Potency [3] | Potency [4] | outcome [5] | Potency [6] | Potency (Papain (Carica papaya))

NCCCCCCCCCCN
inactive: outcome [1] | Potency [2] | Potency [3] | Potency [4] | outcome [5] | Potency [6] | Potency (Papain (Carica papaya))

Oc1cc(O)cc(/C=C/c2ccc(O)c(O)c2)c1
active: Potency [4] 3.16 µM | Potency (Papain (Carica papaya)) 22.4 µM
inactive: outcome [1] | Potency [7] | Potency [2] | Potency [3] | Potency [11]

N#C/C(=C\c1ccc(O)c(O)c1)C(=O)c1ccc(O)c(O)c1
inactive: outcome [1] | Potency [2] | Potency [3] | Potency [4] | outcome [5] | Potency [10]

Oc1ccc(C2CNCc3sccc32)cc1O (centres undefined)
inactive: outcome [1] | Potency [2] | Potency [3] | Potency [4] | outcome [5] | Potency [6] | Potency (Papain (Carica papaya))

O=C(O)c1cc([N+](=O)[O-])ccc1NCCCc1ccccc1
inactive: outcome [1] | Potency [2] | Potency [3] | Potency [4] | outcome [5] | Potency [6] | Potency (Papain (Carica papaya))

COc1ccc(/C=C/C(=O)Nc2ccccc2C(=O)O)cc1OC
inactive: outcome [1] | Potency [7] | Potency [2] | Potency [3] | Potency [4] | Potency [13]
active: Potency [11] 39.8 µM

Cc1cc(NC(=O)Nc2ccc3c(ccn3C)c2)sn1
inactive: outcome [1] | Potency [2] | Potency [3] | Potency [4] | outcome [5] | Potency [6] | Potency (Papain (Carica papaya))

O=C(Nc1ccc2c(c1)CCN(Cc1ncn[nH]1)C2)c1ccccc1-c1ccc(C(F)(F)F)cc1
active: Potency [8] 0.12 µM | Potency [9] 10.7 µM
inactive: outcome [1] | Potency [7] | outcome [5] | Potency [13] | Potency (Papain (Carica papaya))

CN1CCc2cccc3c2C1Cc1ccc(O)c(O)c1-3 (centres undefined)
inactive: outcome [1] | Potency [2] | Potency [3] | Potency [4] | outcome [5] | Potency [6]

O=C1NC(=O)/C(=C/c2ccc(-c3ccc(F)cc3O)o2)S1
inactive: outcome [1] | Potency [7] | Potency [2] | Potency [3] | Potency [4] | outcome [5] | Potency [6] | Potency (Papain (Carica papaya))
active: Potency [14] 34.5 µM

CSc1ccccc1N1CCN(CCCCCC(=O)NC2CCCc3ccccc32)CC1 (centres undefined)
inactive: outcome [1] | Potency [2] | Potency [3] | Potency [4] | outcome [5] | Potency [6] | Potency (Papain (Carica papaya))

— PubChem BioAssay (NCATS)
